From PubChem BioAssay AID1159583 (ICCB-Longwood Screening Facility, Harvard Medical School, 2016)
Where “and” joins values, the source holds several entries; their conditions need not be identical. Equal values may be shown once. Screen size: about 300,000 compounds; about 310 (0.1%) were called active. No stated cut-off is given here; in the data, active means fluorescence inhibition mostly above about 23% (no sharp cut-off); inactive means mostly below about 17%. Shown is part of a subset that was picked to be rich in actives.

Assay: hypoxia reporter signal reduction in M. tuberculosis – fluorescence, absorbance growth readout, primary screen (AID 1159583)
Conditions: M. tuberculosis hypoxia-regulated fluorescent reporter, stronger effect = higher value, concentration not given here; growth inhibition: measured here: M. tuberculosis growth (absorbance)

SMILES	fluorescence inhibition	growth inhibition
CN1CC2C3C(=O)N(C)C(=O)C3[C@](C)(C1=O)N2C(=O)c1ccc(Cl)c(Cl)c1 (stereo not given in full)	18.2% (inactive)	5.39%
O=[N+]([O-])c1ccccc1NN=Cc1cccc(O)c1O	9.33% (inactive)	0.684%
COc1ccc(C2CC(=O)C=C(c3ccc(OC(F)(F)F)cc3)C2)cc1OC (stereo not given)	-7.53% (inactive)	0.871%
CC(=NNC(=S)NC1CCCCC1)c1ccc(OC(F)F)cc1OC(F)F	2.47% (inactive)	1.1%
CCc1ccc(C=NNC(=O)c2ccccn2)cc1	9.62% (inactive)	15.4%
Cc1cc(C)cc(NC(=O)NC2CCCCCCC2)c1	95.8%	
Cc1ccsc1/C=C1\SC(N2CCOCC2)=NC1=O	59.8% (active)	35.7%
Cc1cc(C=NNC(N)=S)c(C)n1-c1ccc(Cl)cc1	79.4%	
O=C(NN=Cc1c[nH]c2ccccc12)c1[nH]c2ccc(Br)cc2c1-c1ccccc1	4.24% (inactive)	-6.01%
CCOc1cc(C=NNC(=O)CSc2nnc(C)s2)ccc1OCc1ccccc1Cl	-1.48% (inactive)	-4.08%
COc1ccc(C2OCC3OC(O)C(NC(C)=O)C(O)C3O2)cc1 (stereo not given)	4.65% (inactive)	11.9%
Cc1ccccc1CN1C(Cc2ccccc2)COCCS1(=O)=O (stereo not given)	6.62% (inactive)	4.01%
CC(C)C(NC(=O)c1ccccc1)C(=O)OCC(=O)N1CCCc2ccccc21 (stereo not given)	6.63% (inactive)	6.94%
COc1ccc(C=NNC(=O)c2ccccc2OC)cc1COc1ccccc1[N+](=O)[O-]	1.62% (inactive)	-1.45%
COc1ccc(CNC(=O)C2CC=CC3CCN(C4CC4)C(=O)C32)cc1 (stereo not given)	19.3% (inactive)	20.6%
CC(=O)C=C(C)NC(Cc1c[nH]c2ccccc12)C(=O)O (stereo not given)	-7.06% (inactive)	-3.51%
CC#CCN1c2ccccc2[C@]23CC(C(=O)OC)N(C(C)=O)C2=NC(C(=O)OC)=C(C(=O)OC)C13 (stereo not given in full)	21.5% (inactive)	5.39%
NC(=NOC(=O)c1ccc2c(c1)OCO2)c1ccc([N+](=O)[O-])cc1	3.03% (inactive)	4.61%
COc1ccc(C=NNc2nc(=O)[nH]nc2C)cc1[N+](=O)[O-]	5.04% (inactive)	5.94%
Cc1sc2nc(C)n(N=Cc3ccc(O)cc3)c(=O)c2c1C	8.51% (inactive)	1.4%
O=C(CC(=O)NC1CCCCC1)NN=Cc1ccccc1Cl	2.92% (inactive)	1.5%

SMILES	fluorescence inhibition	growth inhibition
COCc1c(Br)c(C)nc(OCC(=O)NN=Cc2ccc(C)o2)c1C#N	18.1% (inactive)	8.53%
CCn1c(SCC(=O)NN=C(C)c2ccco2)nnc1-c1ccccc1	-6.87% (inactive)	-5.95%
CCOC(=O)C1C2COc3cc(OC)ccc3C2N2C(=O)N(c3ccc(Cl)cc3)C(=O)[C@]12C (stereo not given in full)	-4.96% (inactive) and 1.79% (inactive)	2.67% and 0.308%
O=C1C2CC3C=CC2(O3)C2OCCCN12 (stereo not given)	8.99% (inactive)	11.9%
Cc1ccc(C(=O)ON=Cc2ccc3c(c2)OCO3)cc1	2.14% (inactive)	12.4%
CC1CN=C(Nc2ccccc2)N1CCCC1CCCCC1 (stereo not given)	7.1% (inactive)	4.93%
Cc1ccccc1CN1C(=O)C(C)SC1=NN=Cc1ccco1 (stereo not given)	7.25% (inactive)	1.63%
COC(=O)CSc1nc2ccccc2c(=O)n1Cc1ccccc1	5.85% (inactive)	20.4%
C[C@@]12CCC=CC1C(c1ccc(C(F)(F)F)cc1)N(Cc1ccccc1)C2=O (stereo not given in full)	11.1% (inactive)	10.9%
O=C(C1=CC(c2csc3ccccc23)CC(OCc2ccc(CO)cc2)O1)N1CCCCCCC1 (stereo not given)	5.62% (inactive)	15.1%
CC(=O)Nc1ccc(S(=O)(=O)NN=Cc2ccc(C)o2)cc1	7% (inactive)	-2.42%
Cc1ccc(S(=O)(=O)NN=Cc2ccc(OC3CSC3)cc2)cc1	-5.05% (inactive)	2.12%
CC(=NNC(=S)Nc1ccccc1)c1ccc2c(c1)OCO2	4.36% (inactive)	-7.15%
Nc1nonc1C(=O)NN=Cc1ccc([N+](=O)[O-])o1	52.4% (active)	31.3%
NC(Cc1cccc2ccccc12)=NOC(=O)Cc1cccs1	2.6% (inactive)	4.27%
COc1cc(C=NNC(=S)NCc2ccccc2)ccc1OCC#N	8.67% (inactive)	7.58%
CCOC(=O)C1C2COc3ccccc3C2N2C(=O)N(c3cccc(F)c3)C(=O)[C@@]12C (stereo not given in full)	-2.44% (inactive)	3.57%
CCN(CC)CCOc1ccc2c(c1)C(=NNC(=O)c1ccccn1)c1cc(OCCN(CC)CC)ccc1-2	46.2% (active)	20.2%
COc1ccccc1C=NNC(=O)c1ccc2c(c1)OCO2	14.7% (inactive)	5.14%
CC(Oc1ccccc1[N+](=O)[O-])C(=O)NN=Cc1ccoc1 (stereo not given)	-0.473% (inactive)	0.98%
